{"source": "PubChem BioAssay AID932", "about": "(The Scripps Research Institute Molecular Screening Center, 2007)", "note": "In all, about 200,000 compounds went through this assay and about 5,100 (2.5%) were called active. What follows is part of a selection rich in actives, with near analogues and random picks from the rest. Values without a mark were called inactive.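 Rule for the calls: active = activation above the screen-wide mean activation plus 3 SD (cut at about 130% in these data); inactive = the rest.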"}
{"test": "potentiators of IFN-gamma driven STAT1 reporter – cell-based, HTS, luciferase reporter, primary screen (AID 932);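 note: raw ratio to IFN-gamma control signal so 100% means no change and 0% no light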", "settings": "NIH 3T3 STAT1-luciferase reporter, luminescence, at 5.5 µM, stronger effect = higher value, 100% = IFN-gamma alone, no compound"}
{"compound": "CC(C)(C)c1ccc(OC(=O)N2CCCCC2)cc1", "activation (% of control)": "146% (active)"}
{"compound": "O=C(Nc1cccc(OC(=O)N2CCCCC2)c1)N1CCOCC1", "activation (% of control)": "101%"}
{"compound": "CN1CCN(C(=O)COc2ccc(C(C)(C)C)cc2Br)CC1", "activation (% of control)": "97%"}
{"compound": "Cc1ccccc1N1C(=O)NC(=O)/C(=C\\c2cc(C)n(C)c2C)C1=O", "activation (% of control)": "92.7%"}
{"compound": "CCOC(=O)C1CN(C)CCC1=O", "note": "(stereo not given)", "activation (% of control)": "96.3%"}
